# Source: PubChem (NMMLSC)
# MEKK2 mut-MEK5 = signal of MEK5 binding to mutant human MEKK2 PB1 domain. 290,000 compounds, 0.35% hits. AID 1530. percent response, % at 10 µM. bead flow cytometry, Alexa488-MEK5 binding to MEKK2 mutant; in the data active means percent response above about 24%, passing the limit was not always enough
# MEKK3 PB1 HTS = modulators (inhibitors or enhancers) of MEK5 binding to human MEKK3 PB1 domain. bead-based flow cytometry, Alexa488-MEK5 binding to MEKK3; actives lie on both sides; 0 = blocked by unlabeled MEK5, 100 = vehicle. binding response (% of control), % at 10 µM. 290,000 compounds, 1.4% hits;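 active means binding response more than 3 SD above or below the average of its plate-row segment, actives on both sides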;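 further: Alexa488 bead fluorescence after subtracting the streptavidin-only scavenger bead signal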
# Target sequence (Q99759 whole entry, looked up, the tested form may be a part): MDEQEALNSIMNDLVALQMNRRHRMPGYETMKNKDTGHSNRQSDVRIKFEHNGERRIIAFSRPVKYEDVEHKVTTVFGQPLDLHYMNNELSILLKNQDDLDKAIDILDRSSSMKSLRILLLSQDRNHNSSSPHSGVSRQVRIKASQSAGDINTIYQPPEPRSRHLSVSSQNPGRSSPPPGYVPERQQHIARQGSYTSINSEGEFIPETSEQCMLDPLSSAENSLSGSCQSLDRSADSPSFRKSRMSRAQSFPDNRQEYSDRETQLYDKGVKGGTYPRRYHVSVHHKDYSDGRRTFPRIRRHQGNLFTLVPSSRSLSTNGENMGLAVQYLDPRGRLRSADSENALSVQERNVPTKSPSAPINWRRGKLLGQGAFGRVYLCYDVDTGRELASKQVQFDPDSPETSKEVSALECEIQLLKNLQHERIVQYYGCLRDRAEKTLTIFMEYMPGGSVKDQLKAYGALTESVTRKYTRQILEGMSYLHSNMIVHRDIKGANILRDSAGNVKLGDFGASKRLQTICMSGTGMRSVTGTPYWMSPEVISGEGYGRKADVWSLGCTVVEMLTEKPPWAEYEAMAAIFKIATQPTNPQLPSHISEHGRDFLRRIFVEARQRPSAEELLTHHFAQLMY
# MEKK2wt PB1 HTS = raises or lowers MEK5 binding to wildtype human MEKK2 PB1 domain | Q9Y2U5 | bead flow cytometry, Alexa488-MEK5 binding to MEKK2 WT; actives lie on both sides | binding response (% of control), % at 10 µM | 290,000 compounds, 1.1% hits | AID 1531; in the data active means binding response below about 67% or above about 130%
# GRK2 inh = human GRK2 inhibition via aptamer displacement; 330,000 compounds, 0.59% hits; AID 488847; P25098; inhibition of aptamer binding, % at 10 µM; bead flow cytometry, FAM-aptamer displacement from GRK2;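 active means inhibition of aptamer binding above 40%, roughly 3 SD of noise, on plates passing a quality check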;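 further: median bead fluorescence of bound FAM aptamer so fluorescent compounds give negative values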
# MEKK2wt confirm = raises or lowers MEK5 binding to wildtype human MEKK2, retest | shares compounds with MEKK3 PB1 HTS | bead flow cytometry, Alexa488-MEK5 binding to MEKK2 WT; actives lie on both sides | binding response (% of control), % at 10 µM | 5,900 compounds, 2.4% hits | AID 1892; in the data active means binding response below about 16% or above about 210%; inactive means in between
# MEKK2mut confirm = signal of MEK5 binding to mutant human MEKK2, retest. shares compounds with MEKK3 PB1 HTS. bead flow cytometry, Alexa488-MEK5 binding to MEKK2 mutant. percent response, % at 10 µM. 5,900 compounds, 2% hits. AID 1893; in the data active means percent response mostly above about 71%, no sharp cut-off; inactive means mostly below about 38%;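 further: higher means compound restores mutant binding toward wildtype level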
# MEKK3-MEK5 inh = confirmation of inhibitors of MEK5 binding to human MEKK3 | shares compounds with MEKK3 PB1 HTS | bead flow cytometry, Alexa488-MEK5 binding to MEKK3; hits give low values | binding response (% of control), % at 10 µM | 5,900 compounds, 1.8% hits;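 active means binding response below 72% of control, or above a set upper limit, though filed actives all read lower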;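 further: 100% = DMSO only wells and 0% = binding blocked by excess unlabeled MEK5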
# Numbers without * were called inactive; · = not tested or not shown; [ ] = remark or other dose. This is a sample that favours compounds with a hit; in the whole collection about 2.5% have one here.
SMILES,MEKK2 mut-MEK5,MEKK3 PB1 HTS,MEKK2wt PB1 HTS,GRK2 inh,MEKK2wt confirm,MEKK2mut confirm,MEKK3-MEK5 inh
Cn1c(N)c(C(=O)COC(=O)C2=NNC(=O)CC2)c(=O)n(C)c1=O,-16,92,96,2,·,·,·
O=C1OC(c2ccccc2)=C/C1=C\N1CCOCC1,-16,2.0*[inhibitor],2.0*[inhibitor],8,107,3,105
CCNC(=O)CSc1nc2cc([N+](=O)[O-])ccc2n1-c1cccc(C(F)(F)F)c1,20,105,119,0,·,·,·
Cc1cc(C(=O)COC(=O)Cc2n[nH]c(=O)c3ccccc23)c(C)n1-c1ccc2c(c1)OCCO2,0,135*,102,29,101,-5,96
O=C(O)Cn1c(-c2cscn2)nc2ccccc21,8,123*,133,1,104,8,104
COc1ccccc1C(=O)NCC(=O)OC(C)C(=O)NC1CCCCC1C (stereo not given),·,·,·,6,·,·,·
COc1ccc(-c2[nH]ncc2CN2CCN(c3ccccn3)CC2)c(OC)c1,-9,97,86,0,·,·,·
COc1cccc(C(=O)N2CCN=C2SC)c1,-4,58*[inhibitor],76,0,99,-5,97
OCC1(Cc2cccc(Cl)c2)CCCN(Cc2cnn(-c3ccccc3)c2)C1 (stereo not given),24,94,140*,0,130,20,103
COc1cc(C(=S)N2CCOCC2)cc(OC)c1O,-17,42*[inhibitor],57,1,109,15,107
COc1ccc(-c2sc3ccc(-c4ccc5c(c4)OCO5)cc3c2-c2ccc(OC)nc2)cc1,·,·,·,1,·,·,·
O=c1/c(=C/c2ccccn2)sc2nc3ccccc3n12,·,·,·,1,·,·,·
O=C(COC(=O)c1ccccc1C(=O)c1ccccc1)NCCc1ccc(Cl)cc1Cl,-2,130*,96,2,102,-3,101
CSCCC(NC(=O)c1cccc(C)c1)C(=O)OCN1C(=O)c2ccccc2C1=O (stereo not given),·,·,·,4,·,·,·
S=c1nc(SCc2ccccc2)[nH]c2ccccc12,-18,49*[inhibitor],50,0,115,4,102
O=C(CCc1nnc(C2CCCCC2)o1)N1CCC(Oc2cccnc2)CC1,-10,103,91,3,·,·,·
COc1ccc(N2CCN(C(=O)Cn3cnc4c(cnn4-c4ccc(C)cc4)c3=O)CC2)cc1,1,129*,116,0,105,-5,100
COc1cc(C(C)=O)ccc1COc1ccc(C(=O)OCC(N)=O)cc1OC,-1,72*[inhibitor],98,1,110,12,107
CN(C)CCOC(=O)c1ccc2[nH]c3c(c2c1)CSCC3,39,108,194*,0,102,-4,104
N#CC1=C(N)Oc2cc(O)ccc2C1c1cccnc1 (stereo not given),1,132*,120,4,108,-5,102
Clc1ccc(-n2c(SCc3nc4ccccc4[nH]3)nnc2-c2ccncc2)cc1,5,101,104,0,·,·,·
c1ccc(CSc2nc3ncncc3[nH]2)cc1,-2,99,102,2,·,·,·
Cc1ccc(SCC(=O)NCCSCc2ccccc2)cc1,-1,112,101,0,·,·,·
COc1ccc(OCCN2CCN(C(=O)c3ccc(OC)c(OC)c3)CC2)cc1,-2,100,99,0,·,·,·
CCN(CC)CCOc1ccc(/C(=C(/Cl)c2ccccc2)c2ccccc2)cc1,26*,108,179*,0,189,62,107
SMILES,MEKK2 mut-MEK5,MEKK3 PB1 HTS,MEKK2wt PB1 HTS,GRK2 inh,MEKK2wt confirm,MEKK2mut confirm,MEKK3-MEK5 inh
O=C(N/N=C/c1cn(Cc2cccc(F)c2)c2ccccc12)c1cc(O)cc(O)c1,-17,79*[inhibitor],65*[inhibitor],89*,74,-13,81
CC(C)CCNCC(O)CON=C1c2ccccc2-c2ccccc21 (stereo not given),2,98,161*,0,144,21,104
Cc1nccn1CCCN1C(=O)OC2(CCCCC2)C1(C)O (stereo not given),1,104,108,0,·,·,·
COc1ccc(Cc2c(O)nc(SCC(=O)N3CCOCC3)[nH]c2=O)cc1,4,107,109,1,·,·,·
Cc1c(Cc2ccc3c(c2)OCO3)sc(NC(=O)c2ccccc2)c1C(N)=O,-7,75*[inhibitor],81,5,97,-1,100
CC1(C)CC[C@]2(C(=O)O)CC[C@]3(C)C(=CCC4[C@@]5(C)CC[C@H](O)C(C)(C)C5CC[C@]43C)C2C1 (stereo not given in full),2,99,93,0,·,·,·
CN(C)CCCN(C(=O)c1ccc(S(=O)(=O)N2CCOCC2)cc1)c1nc2ccc(F)cc2s1,-1,92,106,0,·,·,·
Cc1cccc(N(CC(=O)Nc2ccccc2F)S(C)(=O)=O)c1,10,102,104,3,·,·,·
CCOc1ccccc1N(C)C(=O)c1cn(C)c(=O)c2ccccc12,2,104,103,0,·,·,·
N#CCC(=O)Nc1ccc(C(=O)NNC(=O)c2ccccc2-n2cccc2)cc1,·,·,·,3,·,·,·
CCN(CC)CCNC(=O)CS(=O)Cc1nc(-c2ccc(Cl)cc2)oc1C (stereo not given),-21,49*[inhibitor],62,0,111,12,109
Cc1nn(CCC(=O)NNC(=S)Nc2ccc(F)cc2)c(C)c1Br,0,129*,104,0,102,3,102
CCN(CC)CCOC(=O)c1ccc(N/C=C(/C#N)c2nc(-c3cccc(OC)c3)cs2)cc1,-14,31*[inhibitor],93,·,78,-38,26*
Cc1ccc(NC(=O)c2snc3ccc(Cl)cc23)cc1C,-1,131*,102,0,100,-3,98
S=C(NCCN(C1CCCCC1)C1CCCC1)Nc1cccc(Cl)c1,12,97,134*,0,145,24,107
Cc1ccc2cccc(Oc3ncnc4scc(-c5ccc(Cl)cc5)c34)c2n1,12,102,90,1,·,·,·
O=C(COC(=O)c1ccc(O)cc1O)Nc1cccc2ccccc12,·,·,·,1,·,·,·
CSc1ccccc1NC(=O)CN(c1cccc(C)c1)S(C)(=O)=O,-11,67*[inhibitor],81,2,98,-7,98
Cc1cc(Nc2ncc(Cl)cc2Cl)n(-c2ccccn2)n1,7,104,110,·,·,·,·
CN(C)CCCN(C(=O)c1ccc2c(c1)OCCO2)c1nc2cc3c(cc2s1)OCO3,-2,96,103,0,·,·,·
